This passage reports Potency results from PubChem BioAssay AID1347071 (National Center for Advancing Translational Sciences (NCATS), 2019).

SMILES strings stand for the structures. Among all 410,000 compounds or so, about 260 (0.063%) were called active. Another 2% or so got no clear call; they are omitted. Calls follow the shape of the dose curve; as a rule, active = well fitted activation curve with a large enough effect; inconclusive = small, poorly fitted or top-dose-only effect; inactive = no such curve, though single readings can be large or run the other way. The entries come from a sample that favours actives as a whole. A call without a number means that no potency is given here.

The experiment is described as follows: qHTS for compounds that reverse cellular toxicity of Amyloid beta (A-beta) peptide in yeast: Primary Screen. Also: nearly all actives have a fitted effect of over 55% in size. The following applies: yeast expressing A-beta42, growth rescue, OD600, 48 h; series mostly up to 46.1 µM. From the text: The A-beta peptide is produced by the processing of the amyloid precursor protein (APP) by two proteases, beta and gamma secretases. […] A-beta42 is regarded as the most amyloidogenic form due to its hydrophobicity; however, precisely how A-beta42 induces neurotoxicity is unclear. To understand further this biology and its potential therapeutic implications for human neurodegenerative disease, a quantitative high-throughput screen for compounds that reverse the cellular toxicity of the A-beta peptide was developed. A yeast based screen was used because it recapitulates the salient feature of protein mis-folding disorder accurately. This cell-based phenotypic screen provides a significant, unbiased advantage by letting the compounds and models inform us which proteins or pathways are most relevant. The ideal chemical candidates would therefore have activity in both our primary yeast and secondary neuronal toxicity assays, as well as in mouse models. They will be valuable tools for dissecting diverse protein homeostasis pathologies and could potentially become the focus for future pre-clinical development. For this luminescence assay, inhibition of A-beta rescues the toxic effect in the yeast cell, resulting in increase of signals and the desired phenotype of "Activator". This screen is run against the Molecular Libraries Small Molecule Repository (MLSMR) and the NCGC Sytravon Library Collection.
NIH Chemical Genomics Center [NCGC]
NIH Molecular Libraries Probe Centers Network [MLPCN]
Assay Submitter (PI): Susan Lindquist, Whitehead Institute, Massachusetts Institute of Technology
[1] Vassar R,et al (1999). Beta-secretase cleavage of Alzheimer's amyloid precursor protein by the transmembrane aspartic protease BACE. Science. 286: 735-741.
[2] Yan R, et al (1999). Membrane-anchored aspartyl protease with Alzheimer's disease beta-secretase activity. Nature. 402: 533-536.
Two and a half microliter / well of yeast growth medium were dispensed in a 1536 assay plate. Compounds were pinned using the Kalypsys robotic system followed by addition of 2.5 uL / well yeast solution. The assay plates were incubated at 30 C. After 48 hr, the absorbance signal at 600 nm was obtained using the PerkinElmer ViewLux plate reader to assess yeast growth. The data was normalized to the positive control of an equimolar mixture of ferric chloride (FeCl3) and clioquinol and to the negative control DMSO.
For the compound `Cn1c(=O)c2c(ncn2CC(=O)Nc2cccc(C(F)(F)F)c2)n(C)c1=O`, the Potency entry is “inactive”. The result for `Cc1ccc2nc(COc3cccc(NC(=O)c4cccc(Cl)c4)c3)cc(=O)n2c1` reads “inactive”; that for `Cc1ccc(Oc2c(C(F)(F)F)oc3c(CN4CCCCC4)c(O)ccc3c2=O)cc1`, “inactive”. The same measure for `COc1cccc(CNC(=O)CN2C(=O)CCc3cc(S(=O)(=O)N4CCOCC4)ccc32)c1`: “inactive”; for `COc1cc(C(=O)Nc2ccc(-n3c(C)nc4ccccc4c3=O)cc2)cc(OC)c1OC`: “inactive”. The same measure for `COc1ccc(C2C(=O)N(C3CCCCC3)CC(=O)N2Cc2ccccc2Cl)cc1OC` (centres undefined): “inactive”. Take `CCOC(=O)c1cnc2c(C)cc(C)cc2c1Nc1ccc(N2CCOCC2)cc1`: the Potency result is “inactive”. Consider `CCOC(=O)c1ccccc1NC(=O)c1nn(-c2ccc(OC)c(Cl)c2)c(=O)c2c1c1ccccc1n2C`, for which the Potency entry is “inactive”. The same measure for `COc1ccc(CNC(=O)Cn2nnc(-c3ccccc3F)n2)cc1`: “inactive”. The result for `CCOc1ccc(CNC(=O)c2ccc(CS(=O)c3ccccc3)o2)cc1` (centres undefined) reads “inactive”; that for `Cc1ccc(C2c3[nH]c4ccccc4c3CCN2C(=O)c2cccc(C)c2)cc1` (centres undefined), “inactive”. In the case of `CCOc1ccc(CNC(=O)c2cccc(Nc3nc4ccccc4n4nnnc34)c2)cc1OC`, the Potency result is “inactive”. The result for `CCc1cc2c(cc3c(=O)n(CC(=O)NCc4cccc(Cl)c4)nc(CC)n32)s1` reads “inactive”; that for `COCCNC(=O)CSc1nc(-c2ccccc2)[nH]c1-c1ccc(C)cc1`, “inactive”.

Turning to `COc1ccc(OC)c(CNC(=O)Cn2nc(C)c3c(C)n(-c4ccccc4)nc3c2=O)c1`, the Potency entry was “inactive”. Consider `CCCCNC(=O)C1CCCN(c2nnc(C)c3c(C)n(-c4ccc(Cl)cc4)nc23)C1` (centres undefined), for which the Potency entry is “inactive”. With `COc1ccccc1NC(=O)c1sc2nc(C)c(C(=O)Nc3ccc(Cl)cc3)c(-c3ccc(Br)cc3)c2c1N`, the Potency entry is “inactive”. The result for `CCOc1ccc(-c2cc3nc(C4CCN(C(=O)OC(C)(C)C)CC4)c(C(=O)Nc4cccc(CC)c4)cn3n2)cc1` reads “inactive”; that for `CCOCCCn1c(SCC(=O)Nc2ccc(CC)cc2)nc2ccccc2c1=O`, “inactive”. The same measure for `Cc1ccc(C(=O)Nc2ccc3[nH]c(=O)c(=O)[nH]c3c2)cc1`: “inactive”; for `Cc1nnc(N2CCC(C(=O)Nc3ccc(F)cc3)CC2)c2nn(-c3ccc(Cl)cc3)c(C)c12`: “inactive”; for `Cc1cccc(N2CCN(C3=C(c4ccccc4)C(=O)c4ccccc43)CC2)c1C`: “inactive”. The result for `CCOC(=O)c1ccc(NC(=O)c2c(NCc3cccc(OC)c3)sc3c2CCC3)cc1` reads “inactive”; that for `CCCCCn1c(=O)[nH]c2cc(C(=O)NCCN(C)CCCC)ccc2c1=O`, “inactive”; that for `COCCNc1ncnc2c1c(-c1ccccc1)cn2-c1ccc(C)c(Cl)c1`, “inactive”. For `COc1cccc(NC(=O)CSC2=Nc3ccccc3C3=NC(CC(=O)NC4CCCCC4)C(=O)N23)c1` (centres undefined), the Potency entry was “inactive”. The same measure for `COc1ccc(-c2onc(C)c2C)cc1S(=O)(=O)NCc1cccs1`: “inactive”. The same measure for `Cc1ccc(-n2nnnc2CNC(=O)c2ccccc2C)cc1C`: “inactive”. `O=C(NC1CCCCC1)c1ccc2c(c1)N(Cc1ccc(Cl)cc1)C(=O)c1ccccc1S2=O` (centres undefined): the Potency result was “inactive”. The result for `Cc1nn(CC(=O)NCCc2ccccc2)c(=O)c2c1sc1ccccc12` reads “inactive”.

As to `Cc1c(-c2nc(-c3ccc4c(c3)OCO4)no2)nnn1-c1ccc(Br)cc1F`, the Potency entry is “inactive”. With `Cc1ccc(C)c(Cn2c(=O)n(CCC(=O)NCc3ccc4c(c3)OCO4)c(=O)c3sccc32)c1`, the Potency result was “inactive”. The same measure for `Cc1onc(-c2ccc(F)cc2F)c1C(=O)Nc1cccc(C(F)(F)F)c1`: “inactive”; for `CCN(C(=O)Cn1cc(S(=O)(=O)N2CCN(c3ccccc3F)CC2)c2ccccc2c1=O)c1ccc(C)c(C)c1`: “inactive”; for `COc1ccc(-c2cc(NCc3ccc(F)cc3)n3cnnc3n2)cc1`: “inactive”. The same measure for `COc1ccccc1N1CCN(C(=O)C2CCN(S(=O)(=O)c3c(C)noc3/C=C/c3ccc(C)cc3)CC2)CC1`: “inactive”. The result for `O=C(NC1CC(=O)N(c2ccccc2)C1)c1ccco1` (centres undefined) reads “inactive”; that for `Cc1cc2n(n1)C(c1cc(C(C)(C)C)c(O)cc1O)Nc1ccccc1-2` (centres undefined), “inactive”; that for `COc1ccc(OC)c(CCNC(=O)CCCn2c(=O)c3cccn3c3cccnc32)c1`, “inactive”.

`COc1ccc(OCCCn2c(C)nc3cc(C)c(C)cc32)cc1`: the Potency result was “inactive”. The result for `CCN(CCCNC(=O)c1ccc(Sc2ccc(C)cc2)c(NC(C)=O)c1)c1cccc(C)c1` reads “inactive”. The same measure for `COc1ccc(CNC(=O)Cc2coc3ccc(C(C)C)cc23)cc1`: “inactive”; for `Cc1ccc(C(=O)N2CCc3cc(CNC(=O)c4ccc(Br)cc4)ccc32)cc1`: “inactive”. The same measure for `CCOC(=O)c1ccc(NC(=O)Cn2cc(S(=O)(=O)Cc3ccccc3F)c3ccccc32)cc1`: “inactive”; for `COc1ccc(NS(=O)(=O)c2cc3c4c(c2)CC(=O)N4CCC3)cc1Cl`: “inactive”.

As to `CCCNc1ncnc2c1c(-c1ccccc1)cn2-c1ccc(OCC)cc1`, the Potency result is “inactive”.

With `O=C(NC1(C(F)(F)F)N=C(c2ccccc2)N(C2CCCCC2)C1=O)c1ccccc1F` (centres undefined), the Potency result is “inactive”. The same measure for `CCOc1ccc(CNC(=O)C2CCN(c3nnc(-n4cccc4CNc4ccc(C)cc4)s3)CC2)cc1OC`: “inactive”. The same measure for `CCOc1ccccc1NC(=O)CSc1ncc(S(=O)(=O)c2ccc(C(C)(C)C)cc2)c(=O)[nH]1`: “inactive”. The result for `O=C1[C@H]2[C@@H](c3ccc(C(F)(F)F)cc3)N[C@]3(CCCN(Cc4ccc(Cl)cc4)C3=O)[C@H]2C(=O)N1Cc1ccccc1` reads 8.91 µM (active); that for `CCC1CCCCN1C(=O)Cn1c(=O)n(CCCCCC(=O)NCc2ccccc2)c(=O)c2sccc21` (centres undefined), “inactive”; that for `Cc1ccc2oc3c(c(=O)c2c1)C(c1ccc(O)cc1)N(Cc1ccc2c(c1)OCO2)C3=O` (centres undefined), “inactive”. For `Cc1cccc(NC(=O)C2CCCN2S(=O)(=O)c2cccc3nsnc23)c1C` (centres undefined), the Potency result was “inactive”. The result for `COc1ccc(C2=NC(c3ccncc3)=Nc3ccc(Br)cc3N2)cc1` reads “inactive”; that for `CCOc1ccc(CNCCSc2nnnn2C)cc1`, “inactive”; that for `COc1ccccc1CNC(=O)C(Cc1ccccc1)NS(=O)(=O)c1ccc2c(c1)oc(=O)n2C` (centres undefined), “inactive”.

`COc1cccc(CN2CCc3nc(SCC(=O)Nc4ccccc4)[nH]c(=O)c3C2)c1`: the Potency entry is “inactive”.

As to `Cc1ccc(-c2cc(C(=O)Oc3ccccc3Cl)no2)cc1C`, the Potency result is “inactive”.

On to `COc1ccc(NC(=O)NC(C)c2c(-n3cccc3)sc(C)c2C)cc1OC` (centres undefined), for which the Potency result was “inactive”. The same measure for `COc1cccc(CNC(=O)Cn2ncn3c(cc4ccccc43)c2=O)c1`: “inactive”. The result for `COc1ccccc1OCC(=O)Nc1nnc2n1CCS2` reads “inactive”; that for `Cn1c(=O)c2c(nc(Oc3ccc(C#N)cc3)n2Cc2ccc(Cl)cc2Cl)n(C)c1=O`, “inactive”. In the case of `Cc1ccc(CN(Cc2cccnc2)C(=S)Nc2cccc(Cl)c2C)cc1`, the Potency is 11.2 µM (active). The same measure for `Cc1ccc(CNS(=O)(=O)c2ccc(-c3cc(C(F)(F)F)on3)s2)cc1`: “inactive”.
